Records with an inconclusive call do not appear. Where a call stands in place of a potency, no number is given. Activity calls are given as the source filed them. Calls come from the whole dose curve; as a rule, active = well fitted inhibition curve with a large enough effect; inconclusive = small, poorly fitted or top-dose-only effect; inactive = no such curve, though single readings can be large or run the other way.
Each compound was assayed against Cytochrome P450 2C19 (Homo sapiens) (UniProt P33261) (assay: qHTS Assay for Inhibitors and Substrates of Cytochrome P450 2C19 (AID 899; note: nearly all actives have a fitted effect of over 60% in size)). Settings: recombinant CYP2C19, luciferin-H EGE luminescence; series mostly up to 57.1 µM.
Outline: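 Luminescent read-out of luciferin formed from Luciferin-H EGE (10uM, equal to KM). Enzyme 5nM in 50mM KPO4; compound added, 10 min at 37C, then NADPH regenerating system for 60 min at 37C. Full inhibition defined by 57uM ketoconazole.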
Potency is the fitted concentration of half-maximal effect.

Cytochrome P450 2C19 (Homo sapiens), sequence (P33261 whole entry, looked up): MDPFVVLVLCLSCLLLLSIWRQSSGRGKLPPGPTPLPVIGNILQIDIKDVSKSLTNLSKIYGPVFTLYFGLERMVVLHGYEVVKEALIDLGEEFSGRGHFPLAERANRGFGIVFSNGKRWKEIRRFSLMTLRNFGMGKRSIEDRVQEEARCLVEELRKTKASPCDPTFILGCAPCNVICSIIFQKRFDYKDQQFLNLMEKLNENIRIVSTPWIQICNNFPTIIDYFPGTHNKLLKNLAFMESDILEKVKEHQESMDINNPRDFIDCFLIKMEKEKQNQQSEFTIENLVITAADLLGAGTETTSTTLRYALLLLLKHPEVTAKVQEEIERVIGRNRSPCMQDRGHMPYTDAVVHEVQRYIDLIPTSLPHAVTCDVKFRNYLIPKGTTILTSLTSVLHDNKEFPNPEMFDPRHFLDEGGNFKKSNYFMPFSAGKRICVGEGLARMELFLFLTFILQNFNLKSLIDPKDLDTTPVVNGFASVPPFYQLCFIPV

| Compound | Potency |
| --- | --- |
| C=C/C(=C\C)C[C@@H](CC(=O)N[C@@H](CCC(=O)O)CC(=O)O)NC(=O)[C@@H]1CNCC[C@H]1NC(=O)C[C@@H](NC(=O)C[C@H](Cc1ccccc1)NC(=O)[C@@H]1CCCC[C@H]1N)C(C)C | inactive |
| NCCC[C@@H](CC(=O)N[C@@H]1CCCC[C@H]1C(=O)N[C@H](CC(=O)N[C@@H](CCC(=O)O)CC(=O)O)Cc1c[nH]c2ccccc12)NC(=O)C[C@H](Cc1ccccc1)NC(=O)[C@@H]1CCCC[C@H]1N | inactive |
| NCCC[C@@H](CC(=O)N[C@@H]1CCNC[C@H]1C(=O)N[C@H](CC(=O)N[C@@H](CCC(=O)O)CC(=O)O)Cc1c[nH]c2ccccc12)NC(=O)C[C@H](Cc1ccccc1)NC(=O)[C@@H]1CCCC[C@H]1N | inactive |
| CC(C)C[C@@H](CC(=O)N[C@H](CC(=O)N[C@@H]1CCCC[C@H]1C(=O)N[C@H](CC(=O)N[C@@H](CCC(=O)O)CC(=O)O)Cc1ccccc1)C(C)C)NC(=O)[C@@H]1CCCC[C@H]1N | inactive |
| CC(C)C[C@@H](CC(=O)N[C@@H](CCC(=O)O)CC(=O)O)NC(=O)[C@@H]1CNCC[C@H]1NC(=O)C[C@H](CCCN)NC(=O)C[C@H](Cc1c[nH]c2ccccc12)NC(=O)[C@@H]1CNCC[C@H]1N | inactive |
| COc1ccc(-c2coc3ccc(O[C@@H]4O[C@@H](COC(C)=O)[C@@H](OC(C)=O)[C@@H](OC(C)=O)[C@H]4OC(C)=O)c(OC(C)=O)c3c2=O)cc1 | inactive |
| CC(C)[C@@H](CC(=O)N[C@@H]1CCCC[C@H]1C(=O)N[C@H](CC(=O)N[C@@H](CCC(=O)O)CC(=O)O)Cc1ccccc1)NC(=O)C[C@H](Cc1ccccc1)NC(=O)[C@@H]1CNCC[C@H]1N | inactive |
| Clc1ccc(CO[C@@H](Cn2ccnc2)c2ccc(Cl)cc2Cl)cc1 | 63.1 nM (active) |
| NCCC[C@@H](CC(=O)N[C@@H]1CCCC[C@H]1C(=O)N[C@H](CC(=O)N[C@@H](CCC(=O)O)CC(=O)O)Cc1ccccc1)NC(=O)C[C@H](Cc1c[nH]c2ccccc12)NC(=O)[C@@H]1CCCC[C@H]1N | inactive |
| CC(C)C[C@@H](CC(=O)N[C@H](CC(=O)N[C@@H]1CCCC[C@H]1C(=O)N[C@H](CC(=O)N[C@@H](CCC(=O)O)CC(=O)O)Cc1ccccc1)C(C)C)NC(=O)[C@@H]1CNCC[C@H]1N | inactive |
| CC(C)[C@@H](CC(=O)N[C@@H]1CCCC[C@H]1C(=O)N[C@H](CC(=O)N[C@@H](CCC(=O)O)CC(=O)O)Cc1ccccc1)NC(=O)C[C@H](Cc1ccccc1)NC(=O)[C@@H]1CCCC[C@H]1N | inactive |
| CC(C)C[C@@H](CC(=O)N[C@H](CC(=O)N[C@@H]1CCNC[C@H]1C(=O)N[C@H](CC(=O)N[C@@H](CCC(=O)O)CC(=O)O)Cc1c[nH]c2ccccc12)C(C)C)NC(=O)[C@@H]1CCCC[C@H]1N | inactive |
| NCCC[C@@H](CC(=O)N[C@@H]1CCNC[C@H]1C(=O)N[C@H](CC(=O)N[C@@H](CCC(=O)O)CC(=O)O)Cc1ccccc1)NC(=O)C[C@H](Cc1c[nH]c2ccccc12)NC(=O)[C@@H]1CCCC[C@H]1N | inactive |
| CC(C)C[C@@H](CC(=O)N[C@@H](CCC(=O)O)CC(=O)O)NC(=O)[C@@H]1CCCC[C@H]1NC(=O)C[C@@H](NC(=O)C[C@H](Cc1ccccc1)NC(=O)[C@@H]1CNCC[C@H]1N)C(C)C | inactive |
| CC(C)C[C@@H](CC(=O)N[C@@H](CCCN)CC(=O)N[C@@H]1CCNC[C@H]1C(=O)N[C@H](CC(=O)N[C@@H](CCC(=O)O)CC(=O)O)Cc1c[nH]c2ccccc12)NC(=O)[C@@H]1CCCC[C@H]1N | inactive |
| NCCC[C@@H](CC(=O)N[C@@H]1CCCC[C@H]1C(=O)N[C@H](CC(=O)N[C@@H](CCC(=O)O)CC(=O)O)Cc1ccccc1)NC(=O)C[C@H](Cc1c[nH]c2ccccc12)NC(=O)[C@@H]1CNCC[C@H]1N | inactive |
| CC(C)C[C@@H](CC(=O)N[C@@H](CCCN)CC(=O)N[C@@H]1CCNC[C@H]1C(=O)N[C@H](CC(=O)N[C@@H](CCC(=O)O)CC(=O)O)Cc1ccccc1)NC(=O)[C@@H]1CNCC[C@H]1N | inactive |
| CC(C)C[C@@H](CC(=O)N[C@@H](CCCN)CC(=O)N[C@@H]1CCNC[C@H]1C(=O)N[C@H](CC(=O)N[C@@H](CCC(=O)O)CC(=O)O)Cc1ccccc1)NC(=O)[C@@H]1CCCC[C@H]1N | inactive |
